Source: PubChem BioAssay (NCI)
The panel holds about 79,000 compounds, 15% with a hit somewhere; the sample as a whole holds those more often. Calls of active or inactive are those of the source. Cut-off read from the data, not from the text of the source: active = growth inhibition above about 70%; inactive = the rest.

Legend:
[1] = NCI Yeast Anticancer Drug Screen. Data for the rad50 strain (AID 155);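 note: 0% = growth of vehicle-only cultures of the same strain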; conditions: S. cerevisiae rad50 strain growth inhibition; at 50.0 µM; stronger effect = higher value
Summary of the method: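 A DNA repair-deficient yeast mutant serves as the test organism; compound-induced growth inhibition is calculated against vehicle-treated cells.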

[2] = NCI Yeast Anticancer Drug Screen. Data for the mec2-1 strain (AID 157); conditions: S. cerevisiae mec2-1 strain, at 50.0 µM, stronger effect = higher value
Summary of the method: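 Yeast mec2-1 mutant treated with compound. Readout: growth inhibition vs vehicle controls.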

[3] = NCI Yeast Anticancer Drug Screen. Data for the sgs1 mgt1 strain (AID 161);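 note: 0% = growth of cultures given vehicle only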; conditions: S. cerevisiae sgs1 mgt1 strain, at 50.0 µM, stronger effect = higher value
Summary of the method: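 Genetically altered yeast, compound exposure, growth inhibition relative to vehicle.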

[4] = NCI Yeast Anticancer Drug Screen. Data for the bub3 strain (AID 167); conditions: S. cerevisiae bub3 mutant strain, at 50.0 µM, stronger effect = higher value
Summary of the method: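 Inhibition values come from growth of compound-treated mutant yeast normalised to vehicle-treated controls.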

[5] = NCI Yeast Anticancer Drug Screen. Data for the mlh1 rad18 strain (AID 175); conditions: S. cerevisiae mlh1 rad18 strain growth inhibition; at 50.0 µM; stronger effect = higher value
Summary of the method: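 Yeast w/ defined DNA-repair lesions; compound exposure; growth vs vehicle controls → % inhibition.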

[6] = NCI Yeast Anticancer Drug Screen. Data for the cln2 rad14 strain (AID 165);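 note: 0% = growth equal to vehicle treated cultures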; conditions: S. cerevisiae cln2 rad14 strain, at 50.0 µM, stronger effect = higher value
Summary of the method: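 cln2 rad14 yeast strain; compound exposure; growth inhibition read vs vehicle controls.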

Measured: growth inhibition

CCCCOCCOC(=O)CCl
inactive: [1] 9.1% | [2] -21.1% | [3] 33% | [4] -4.95% | [5] 14.8%

CC(=O)CC(C)C(=O)O (centres undefined) (tested in a mixture with another compound)
inactive: [1] -5.9% | [2] -11% | [3] -16.6% | [4] -5.6% | [5] -20.6%

NNC(N)=NCCCC(N)C(=O)O (centres undefined)
inactive: [1] -22% | [2] -42% | [3] -34.3% | [4] -45.6% | [5] -16.6%

COc1ccccc1-n1c(C)nc2ccccc2c1=O
inactive: [1] -5% | [2] -19.6% | [3] 6.2% | [4] 19.7% | [5] 4.8%

CC(C)C1C=Cc2ccccc21 (centres undefined)
inactive: [1] 13.8% | [2] 1.85% | [3] 4.45% | [4] -3.55% | [5] 28.8%

CC(=O)OC1CCC2(C)C(CCC3C2CCC2(C)C(c4ccc(=O)oc4)C(OC(C)=O)CC32O)C1 (centres undefined)
inactive: [1] 45.5% | [2] 0.05% | [3] 21.3% | [4] -4.45% | [5] -0.5%

COC(=O)C(C)N(CCCl)P1(=O)OCCCN1CCCl (centres undefined)
inactive: [1] 49.2% | [2] 24.8% | [3] -6.15% | [4] -20.6% | [5] 20.6%

O=C(CC(=O)c1ccccc1)c1ccccc1.[Tl]
active: [1] 96.2% | [2] 91.5% | [3] 97.5% | [4] 88.7% | [5] 98.1%

N#CCO
inactive: [1] -3.7% | [2] 11.3% | [3] -9.1% | [4] -3.4% | [5] -5.65%

CC1(C)OP(=O)(c2ccccc2)C=C1Br (centres undefined)
inactive: [1] -39.9% | [2] -9.4% | [3] -23.4% | [4] -2.75% | [5] -3.7%

CCNC1=C(N2CC2)C(=O)C(NCC)=C(N2CC2)C1=O
inactive: [1] 30.5% | [2] 15.7% | [3] 29.4% | [4] 13.3% | [5] 18.7%

[Cl][Sn]1([Cl])[CH2]CCCCCC[CH2][Sn]([Cl])([Cl])[CH2]CCCCCC[CH2]1
inactive: [1] 26.4% | [2] 6.75% | [3] 24.1% | [4] -2.05% | [5] 18.7%

N=Cc1c(O)[nH]c(=O)[nH]c1=O
inactive: [1] 1.4% | [2] 8.75% | [6] -10.4% | [4] 0.65% | [5] -0.8%

O=C(NCCc1ccccn1)c1ccc2cc(C(=O)N3CC(CCl)c4ccc([N+](=O)[O-])cc43)[nH]c2c1 (centres undefined)
inactive: [1] 8.65% | [2] -2% | [6] 12.4% | [4] 2.95% | [5] -76.3%

Nc1cc(Cl)ccc1Cl
inactive: [1] 1.1% | [2] -11.3% | [6] -24.9% | [4] 1.15% | [5] -11.8%

CC(N)Cc1c[nH]c2ccccc12 (centres undefined)
inactive: [1] 2.9% | [2] -22.2% | [6] 20.6% | [4] -1.75% | [5] 12.8%

O=S(=O)(O)O.[Cr+3].[NH-]CC[NH-].[NH-]CC[NH-].[NH-]CC[NH-]
inactive: [1] -20.7% | [2] -20.1% | [6] -36.5% | [4] 10% | [5] 7.25%

CS(=O)(=O)c1ccc(COP(N)(=O)N(CCCl)CCCl)cc1 (centres undefined)
inactive: [1] 17.1% | [2] -8.05% | [3] -0.95% | [5] 17.7%

CCC1(CCBr)C(=O)NC(=O)NC1=O
inactive: [1] -33.6% | [2] 3.35% | [3] 11.8% | [4] 21.6% | [5] 2.3%

c1ccc2c3c(ccc2c1)NC1CCCN1C3 (centres undefined)
inactive: [1] 21.8% | [2] 6.65% | [6] -38.8% | [4] -8.6% | [5] 12.2%

O=NNc1cccc(NN=O)n1
inactive: [1] 47.2% | [2] -22.8% | [6] -2.75% | [4] -26.5% | [5] -3.15%

O=CC1(c2ccccc2)CCN(Cc2ccccc2)CC1
inactive: [1] 38.8% | [2] -16.1% | [6] 41.3% | [4] 38.1% | [5] 17.4%

O=C=Nc1ccc(Cl)cc1
inactive: [1] -10.2% | [2] -14.9% | [6] -21.4% | [4] -2.45% | [5] -15.9%

Oc1ccc(Br)cc1
inactive: [1] 1.15% | [2] -18.1% | [6] -14.3% | [4] -15.1% | [5] -6.5%
